# Abeta rescue = restores growth of yeast expressing A-beta42 peptide; yeast expressing A-beta42, growth rescue, OD600, 48 h; response scale: 0% DMSO, 100% iron-clioquinol control; Potency, µM (titrated, usually from 46.1 µM), usual class: activators; actives 0.063% (n = 410,000); AID 1347071; note: nearly all actives have a fitted effect of over 55% in size
#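 Yeast growth medium received pinned compounds, then yeast cells expressing toxic A-beta were added; plates incubated at 30 C for 48 hr. Growth read as absorbance at 600 nm, normalized to DMSO and equimolar FeCl3 plus clioquinol controls.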
# TDP-43 yeast inh = rescues yeast growth from TDP-43 toxicity | TDP-43 expressing yeast growth rescue, BacTiter-Glo, 24 h | Potency, µM (titrated, usually from 46.1 µM), hits mostly activators | actives 1.8% (n = 410,000); note: nearly all actives have a fitted effect of over 50% in size
#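 Growth rescue of TDP-43-toxic yeast measured as ATP luminescence (BacTiter-Glo). Cells grown to mid-log in raffinose, induced in galactose at OD600=0.02, exposed to compound 24 hr at 30 deg C.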
# aSyn yeast inh = inhibitors of alpha-synuclein toxicity in yeast; actives 0.14% (n = 370,000); AID 652106; Potency, µM (highest dose often 46.1 µM), hits mostly activators; Yeast expressing alpha-synuclein, growth rescue, BacTiter-Glo, 24 h; note: nearly all actives have a fitted effect of over 65% in size
#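 Rescue of yeast growth: cells expressing toxic alpha-synuclein, induced in galactose at OD600 0.02, incubated with compound 24 h at 30 C. ATP luminescence quantified growth; inhibitors of toxicity appear as activators.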
# FUS suppressor = suppressors of FUS proteinopathy in yeast; S. cerevisiae FUS-expressing, growth rescue, OD600, 24 h; Potency, µM (titrated, usually from 76.6 µM), hits mostly activators; actives 0.24% (n = 390,000); AID 1347120; note: nearly all actives have a fitted effect of over 55% in size
#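 Compound concentration series was pinned onto galactose-induced FUS-expressing yeast seeded at OD 0.005. Plates sat 24hr at 30C; absorbance at 600 nm gave growth. DMSO served as background control.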
# Numbers stand for hits; n = inactive; u = inconclusive; x = not tested or not shown; ! = a repeat was not active; [ ] = dose if it differs, or a comment. The list is not random: actives were taken first. Their share in the collection is about 2.1%. Calls come from the whole dose curve; as a rule, active = well fitted curve in the direction sought with a large enough effect; inconclusive = small, poorly fitted or top-dose-only effect, or another doubt; inactive = no such curve, though single readings can be large; an effect the other way counts as inactive or inconclusive.
SMILES,Abeta rescue,TDP-43 yeast inh,aSyn yeast inh,FUS suppressor
CN1[C@H](Cc2ccccc2)COc2cccc(N3CCCC3)c2S1(=O)=O,x,x,x,n
CCC1CCc2sc(C(=O)N(C)CC(=O)Nc3ccc(OC)cc3)cc2C1 (stereo not drawn),n,11.2µM,n,n
COc1ccc(/C(N)=N/OC(=O)c2cccc([N+](=O)[O-])c2C)cc1,n,7.1µM,n,n
COc1ccc(-c2cc(-c3nnc(SCC(=O)Nc4ccc(-c5nc6ccc(C)cc6s5)cc4)n3N)[nH]n2)cc1,x,x,x,n
O=C(CSc1nccn1-c1cccc(Cl)c1)Nc1ccc2c(c1)OCO2,n,18µM,x,n
CCN(CC)c1cc(C)nc2nc(-c3ccc(C)cc3)nn12,n,20µM,x,n
CNC(=O)c1cccnc1Nc1cccc(C(F)(F)F)c1,n,18µM,n,n
COC(=O)[C@]12C[C@H](CC(=O)NCc3cccs3)C(=O)N(Cc3cccc4ccccc34)C1=C[C@H](C(C)(C)C)O[C@@H]2C,x,x,x,10µM
CCOC(=O)c1ccc(N=c2scc(C)n2CC)cc1,n,n[0.397 µM],n,n
O=C(NC1CCCC1)C(c1ccncc1)N(CCCN1CCOCC1)C(=O)c1ccc(-c2ccccc2)[nH]1 (stereo not drawn),n,n,n,n
Cc1cc(C)nc(N/N=C2/CCSc3ccc(F)cc32)n1,n,n,n,n
CC(C)C(=O)OCCCN1CCC2(CCC(c3ccccc3)CC2)C1=O (stereo not drawn),x,x,x,n
Cc1ccc(NC(=O)N2CCCC(c3ccccc3)C2)cc1 (stereo not drawn),n,18µM,n,n
CC(C)(C)S(=O)N1Cc2cc(C(=O)NCc3ccc(Oc4ccccc4)cc3)nc(-c3cccc(-c4cc5ccccc5o4)c3)c2[C@H]1CCO (stereo partly drawn),n,n,n,u
CCCCn1nnc(NC(=S)NC(=O)c2cccs2)n1,n,35.5µM,n,x
CCc1c(C(=O)NCCc2ccc(N3CCCCC3)cc2)[nH]c2ccc(Cl)cc12,x,x,n,x
CCC(=O)N1CCC(C(=O)NC2CCCc3ccccc32)CC1 (stereo not drawn),x,x,x,n
CC1Cc2cc(S(=O)(=O)NCc3ccc(F)cc3)ccc2N1C(=O)C1CCC1 (stereo not drawn),n,n,x,n
O=C(C#Cc1ccccc1)c1ccc([N+](=O)[O-])cc1,n,11.2µM,n,n
Cc1cccc(N2C(=O)C(O)=C(C(=O)c3cccs3)C2c2ccc(C(C)C)cc2)n1 (stereo not drawn),n,28.2µM,n,n
O=C(Cc1cccc2ccccc12)NO,x,x,n,x
Cn1c(=O)c2nc(-c3ccccc3)c(-c3ccccc3)nc2n(C)c1=O,n,32µM,n,n
O=C(COC(=O)c1ccccc1Oc1ccccc1)Nc1ccc(Br)cc1,x,x,n,x
O=C(Cc1ccc(Cl)cc1)NCC(c1cccs1)S(=O)(=O)c1ccc(F)cc1 (stereo not drawn),n,35µM,x,u
NC(=O)c1sc2nc3c(c(-c4ccco4)c2c1N)CCC3,n,n,10µM,n
SMILES,Abeta rescue,TDP-43 yeast inh,aSyn yeast inh,FUS suppressor
Cc1oc(-c2ccccc2Cl)nc1CS(=O)CC(=O)N1CCN(c2cccc(C(F)(F)F)c2)CC1 (stereo not drawn),n,u,x,25.1µM
COc1ccccc1N1CCN(CCN(C(=O)c2ccc(F)cc2)c2ccccn2)CC1,n,n,14µM!,n
CN=c1scc(-c2cccs2)n1/N=C/c1ccc(O)c(O)c1O,n,n[0.397 µM],n,32µM
Cc1cc2c(c(C)c1Cl)C(c1ccc3c(c1)OCO3)CC(=O)O2 (stereo not drawn),u,22.4µM,n,u
Cn1cc(C2(C)CCOc3ccccc32)c2ccccc21 (stereo not drawn),x,x,x,n
CN(C)c1ccc(/C=C/C=C2/C=Cc3ccccc32)cc1,x,x,n,x
COC(=O)NC(=S)Nc1ccc(Oc2ccc(Cl)cc2Cl)c(Cl)c1,n,18µM,n,n
Cc1onc(C(=O)N2CCN(c3ccccc3)CC2)c1[N+](=O)[O-],n,u,n,n
CC(=O)c1ccc(NC(=O)c2noc(C(C)C)c2[N+](=O)[O-])cc1,n,17.8µM,n,n
O=C(Nc1cccc(-c2nc3cccnc3s2)c1)c1cccc(Br)c1,n,6.3µM,x,n
COc1ccc(CCn2c(=S)[nH]c(=O)c3[nH]cnc32)cc1OC,x,x,n,x
CC(=O)c1ccc(N2CCN(C(=O)c3ccc4ccccc4n3)CC2)cc1,n,n,n,n
COC(=O)c1ccc(NC(=S)NCCc2cccc(C)c2)cc1,n,8.9µM,n,n
CC(C)c1onc(C(=O)NCc2ccc(F)cc2)c1[N+](=O)[O-],n,u,n,x
CC(C)C1Nc2ccc(C(=O)O)cc2C2C=CCC21 (stereo not drawn),n,17.8µM,n,n
O=C1C(=O)C(c2ccc(O)cc2O)Oc2cc(O)cc(O)c21 (stereo not drawn),x,x,n,x
O=S1(=O)CC2c3ccccc3CN2CN1Cc1ccccc1 (stereo not drawn),x,x,x,n
CC1CCN(c2cc(N)c(Cl)cc2[N+](=O)[O-])CC1,n,18µM,u,n
c1ccc(-c2nnc3sc(-c4csc5c4CCCC5)nn23)cc1,n,20µM,n,x
CCOc1ccc(NC(=S)NC(=O)c2c(Cl)cnn2CC)c([N+](=O)[O-])c1,n,n,n,x
CCCCn1c(SCC(=O)NCc2ccco2)nc2c(sc3ccccc32)c1=O,n,n,n,10µM
Cc1csc2ncc(C(=O)NCc3ccc4c(c3)OCO4)c(=O)n12,n,10µM,n,n
Cc1cc(SCC(=O)N/N=C/c2ccc(O)c(O)c2O)c(C)cc1Br,n,n,16µM,x
COc1ccccc1-c1c(C#N)c(N)nc2c1CCc1ccccc1-2,n,20µM,n,u
N#CCC[C@@H]1CC[C@]2(CCCN(Cc3ccc(Br)cc3)C2)O1,x,x,x,n
SMILES,Abeta rescue,TDP-43 yeast inh,aSyn yeast inh,FUS suppressor
COc1cccc(C2CC(c3cccc(Br)c3)n3ncnc3N2)c1 (stereo not drawn),n,20µM,n,n
Cc1ccc(CSc2ncnc3c2cnn3Cc2ccccc2)cc1C,n,1µM,n,n
CCCCCCCCN1C(=O)[C@H](CC(=O)NCCCOC)C[C@@]2(C(=O)OCC)CCCC=C12,n,n,n,12.6µM
C=CCN1[C@@H](C)COc2cc(N3CCSCC3)ccc2S1(=O)=O,x,x,x,n
COc1ccc(/C=C/c2noc(-c3ccccc3O)n2)cc1,n,n,n,n
O=C1CC(Sc2nnc(-c3ccccc3O)o2)C(=O)N1c1ccccc1 (stereo not drawn),n,u,u,u
C/C(=N\NC(=O)COc1ccccc1-c1ccccc1)c1cccnc1,n,n,n,n
CC(=O)Nc1cc(-c2ccccc2)cn2c(-c3ccc(F)c(Cl)c3)cnc12,n,u,n,u
COC(=O)c1cc(C(=O)OCC(=O)Nc2ccccc2OC(F)F)cc([N+](=O)[O-])c1,n,22.4µM,n,n
